# Data reported in PubChem BioAssay (NCATS).
# Records with an inconclusive call do not appear. Activity calls are given as the source filed them. Calls come from the whole dose curve; as a rule, active = well fitted cell-killing curve with a large enough effect; inconclusive = small, poorly fitted or top-dose-only effect; inactive = flat fitted curve, though single readings scatter.
# Test: Cell Viability - LYMP2-015 (AID 971); note: nearly all actives have a fitted effect of over 55% in size
# Settings: LYMP2-015 lymphoblastoid cell viability; series mostly up to 92.2 µM
# Description: NIH Chemical Genomics Center [NCGC]
# NIH Molecular Libraries Screening Centers Network [MLSCN]
# National Institutes of Environmental Health Sciences [NIEHS]
# National Toxicology Program [NTP]
# We have developed a 1536-well cell-based assay for quantitative high throughput screening (qHTS) against a number of cell lines to determine in vitro cytotoxicity of small molecules. This particular assay uses a human lymphoblastoid cell line (LYMP2-015) purchased from Coriell Institute for Medical Research.
# NCGC Assay Protocol Summary:
# The CellTiter-Glo luminescent cell viability assay (Promega) is a homogeneous method to measure the number of viable cells in culture. The end point readout of this assay is based on quantitation of intracellular ATP, an indicator of metabolic activity, using the luciferase reaction. Luciferase catalyzes the oxidation of beetle Luciferin to oxyluciferin and light in the presence of ATP. The luminescent signal is proportional to amount of ATP present.
# Using the CellTiter-Glo luminescent cell viability assay, the amount of cellular ATP was measured in the lymphoblastoid cell line with complete culture medium following compound treatment for 24 hours. The assay was performed in opaque white Kalypsys 1536-well plates. In the screen, tetraoctylammonium bromide was used as positive control. Library compounds were measured for their ability to cause acute toxicity in the cell line, as reflected by a decrease in intracellular ATP levels, in a concentration-dependent manner. […] AC50 values were determined from concentration-response data modeled with the standard Hill equation.
# qHTS protocol for CellTiter Glo lymphoblastoid cellular assay
# [Step] [Parameter] [Value] [Description]
# 1. Reagent; 5 uL; 2500 lymphoblastoid cells/well
# 2. Time; 5 hr; 37 C incubation
# 4. Controls; 23 nL; Tetraoctylammonium bromide 6.4pM to 92 uM
# 5. Time; 24 hr; 37 C incubation
# 6. Reagent; 5 uL; CellTiter Glo reagent
# 7. Time; 30 min; Room Temperature
# 8. Detection; Luminescence; Viewlux plate reader
# Keywords: cell viability, cytotoxicity, lymphoblastoid cell line, luminescence, NTPHTS, NTPHTS_NCGC, NIEHS, DSSTox, MLSMR, MLSCN, NIH Roadmap, qHTS, NCGC
row,Compound,outcome
1,C[C@]1(O)CC[C@H]2[C@@H]3CCC4=CC(=O)CC[C@]4(C)[C@@]3(F)[C@@H](O)C[C@@]21C,inactive
2,Clc1ccc(C(c2ccc(Cl)cc2)C(Cl)(Cl)Cl)cc1,inactive
3,Nc1ccccc1,inactive
4,CCCC(C)(COC(N)=O)COC(N)=O,inactive
5,Oc1ccc(Cl)cc1,inactive
6,Nc1ccccc1C(=O)O,inactive
7,COP(=S)(OC)Oc1ccc(SC)c(C)c1,inactive
8,COc1cc(OC)c(OC)cc1C=O,inactive
9,CCOC(=O)CC(SP(=S)(OC)OC)C(=O)OCC (stereo unspecified),inactive
10,O=P1(N(CCCl)CCCl)NCCCO1 (stereo unspecified),inactive
11,C[C@]12CCC(=O)C=C1CC[C@@H]1[C@@H]2CC[C@]2(C)C(=O)CC[C@@H]12,inactive
12,NCCc1ccc(O)cc1,inactive
13,CC(C)c1cccc(C(C)C)c1O,inactive
14,CC(C)NC(C)C,inactive
15,C[C@]12CCC(=O)C=C1CC[C@@H]1[C@@H]2CC[C@@]2(C)[C@H]1CC[C@]2(C)O,inactive
16,CCC(C)(C)c1ccc(O)cc1,inactive
